Screens (PubChem BioAssay)
Tb PYK inh: blocks Trypanosoma brucei pyruvate kinase | TbPYK enzyme, Kinase-Glo Plus ATP luminescence, 45 min | Potency, µM (top dose mostly 76.8 µM), for inactives: at the highest dose activity, negative = inhibition, actives largely listed as inhibitors | 410,000 tested, 0.12% active | AID 624173; also: potency is read from the fitted curve at half-maximal effect; % is scaled to controls: 0 for no effect and ±100 for the full control effect; nearly all actives have a fitted effect of over 50% in size
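In this concentration-response screen, enzyme-free wells defined baseline while DMSO plates tracked drift. Each reaction combined TbPYK, substrate, compound and 130 uM ADP for 45 min at room temperature. Kinase-Glo Plus luminescence gave the signal.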
Shiga toxin inh: blocks Shiga toxin action in Vero cells; AID 2315; inhibition, % at 38.7 µM; Vero cells, Shiga toxin protein synthesis inhibition reporter; 290,000 tested, 9.2% active; in the data active = inhibition mostly above about 28%, no sharp cut-off; inactive = mostly below about 43%; also: 0% is about no effect
Cycloheximide cs: counter-screen hit for Shiga toxin inhibitors, cycloheximide. max response, %. 300,000 tested, 12% active. AID 2314. cell reporter, cycloheximide protein synthesis inhibition counterscreen; in the data active = max response mostly above about 13%, no sharp cut-off; inactive = mostly below about 14%; also: read at 38.3 µM for the half of the compounds with a filed dose; 0% is about no effect
RE007 growth inh: less growth of the S. pombe RE007 Vpr strain | S. pombe RE007 Vpr strain, BacTiter-Glo ATP luminescence, 24 h | Potency, µM (titrated, usually from 92.2 µM), for the others: at the highest dose activity change, negative = less growth, usual class: inhibitors | 360,000 tested, 0.21% active; active = well fitted falling curve with a large enough effect; inconclusive = small, poorly fitted or top-dose-only effect; inactive = no such curve, though single readings can be large or run the other way; also: potency is read from the fitted curve at half-maximal effect; % is scaled to controls: 0 for no effect and ±100 for the full control effect; nearly all actives have a fitted effect of over 50% in size
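Fission yeast strain RE007, carrying one chromosomally integrated HIV-1 vpr copy, was seeded at OD 0.01 in PMG+AL medium with 23 nL pinned compound. After 24 h at 30 °C and 99% humidity, viability was read by BacTiter-Glo luminescence.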
LmPK inh: LmPK (Leishmania mexicana) enzyme inhibition | Q27686 | purified LmPK, Kinase-Glo ATP luminescence, 1 h | Potency, µM (doses to about 57.5 µM), for inactives: top-dose activity change, negative = inhibition, usual class: inhibitors | 290,000 tested, 0.37% active | AID 1721; also: potency is read from the fitted curve at half-maximal effect; % is scaled to controls: 0 for no effect and ±100 for the full control effect
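ATP generated from ADP (0.1 mM) and PEP (0.5 mM) by 0.1 nM LmPK over 1 h at room temperature (pH 7.2 imidazole buffer) was detected by coupled luciferase luminescence. Values were normalized to uninhibited and no-enzyme wells.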
FBPA Giardia inh: Giardia lamblia aldolase inhibition. A8B2U2. purified Giardia FBPA. Potency, µM (doses to about 59.6 µM), for inactives: at the highest dose activity, negative = inhibition, usual class: inhibitors. 290,000 tested, 0.71% active. AID 2451; also: potency is read from the fitted curve at half-maximal effect; % is scaled to controls: 0 for no effect and ±100 for the full control effect; nearly all actives have a fitted effect of over 55% in size
Target sequence (A8B2U2 whole entry, looked up): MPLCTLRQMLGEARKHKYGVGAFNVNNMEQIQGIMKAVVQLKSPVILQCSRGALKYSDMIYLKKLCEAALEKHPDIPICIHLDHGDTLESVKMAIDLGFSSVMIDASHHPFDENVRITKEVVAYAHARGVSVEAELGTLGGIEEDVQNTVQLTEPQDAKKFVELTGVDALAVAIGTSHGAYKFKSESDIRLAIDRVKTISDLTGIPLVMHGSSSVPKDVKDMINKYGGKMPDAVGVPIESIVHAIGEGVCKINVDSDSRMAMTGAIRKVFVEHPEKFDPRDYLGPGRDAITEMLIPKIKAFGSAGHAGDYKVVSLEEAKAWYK
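Giardia FBPA (40 nM reagent) was preincubated 10 min at RT with compound (up to 57.5 uM final), then substrate plus GAPDH/TPI/NAD/arsenate coupling system with diaphorase/resazurin was added; resorufin fluorescence (525/598 nm) was read after 20 min.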
An asterisk follows results filed as active. This excerpt belongs to a sample that is enriched for hits. Unless noted, calls follow the shape of the dose curve; as a rule, active = well fitted curve in the direction sought with a large enough effect; inconclusive = small, poorly fitted or top-dose-only effect, or another doubt; inactive = no such curve, though single readings can be large; an effect the other way counts as inactive or inconclusive.

Screening Cc1ccc2c(CC(=O)Nc3nc(C)cs3)coc2c1 returned Tb PYK inh -19%, Shiga toxin inh 47, Cycloheximide cs 20*, RE007 growth inh -14%, LmPK inh 3% and FBPA Giardia inh -8%.
`COc1ccc(C(=O)Cn2c(=N)n(C)c3ccccc32)cc1` gave Tb PYK inh -2%, Shiga toxin inh 85*, Cycloheximide cs 60*, RE007 growth inh -4%, LmPK inh 0% and FBPA Giardia inh -2%.
For CCC(=O)N(Cc1ccc(S(N)(=O)=O)cc1)C1CC(=O)N(c2ccccc2)C1=O (configuration not stated) the results were Tb PYK inh -4%, Shiga toxin inh 28, Cycloheximide cs 7, RE007 growth inh -3%, LmPK inh 2% and FBPA Giardia inh 4%.
Cc1cc(C(=O)COC(=O)c2ccc(Br)o2)c(C)n1C was read as Tb PYK inh -7%, Shiga toxin inh 58*, Cycloheximide cs 40*, RE007 growth inh -13%, LmPK inh -2% and FBPA Giardia inh -6%.
COC(=O)c1ccc(NC(=O)CC(=O)Nc2ccc(C(=O)OC)cc2)cc1 was read as Tb PYK inh 1%, Shiga toxin inh -3, Cycloheximide cs -1, RE007 growth inh -16%, LmPK inh -3% and FBPA Giardia inh 3%.
`N#Cc1ccc(/C=C/C(=O)c2ccco2)cc1` gave Tb PYK inh -3%, Shiga toxin inh 26, Cycloheximide cs 6, RE007 growth inh 18µM*, LmPK inh 2% and FBPA Giardia inh -7%.
Screening Nn1c(SCc2ccccc2)nc2ccccc21 returned Tb PYK inh -3%, Shiga toxin inh 69*, Cycloheximide cs 69*, RE007 growth inh -1% and LmPK inh -9%.
For Cc1ccn(-c2ccc(NC(=O)c3cccs3)cc2)n1 the results were Tb PYK inh -10%, Shiga toxin inh 82*, Cycloheximide cs 33*, RE007 growth inh inconclusive, LmPK inh -17% and FBPA Giardia inh -3%.
CC(=O)Nc1ccc(NC(=O)CSc2nnc(NC(=O)c3cccc(F)c3)s2)cc1 was read as Tb PYK inh -10%, Shiga toxin inh 12, Cycloheximide cs 10, RE007 growth inh -7% and LmPK inh -7%.
N#C/C(=C/c1ccc(O)c(O)c1)C(=O)NCc1ccc(Cl)cc1 was read as Tb PYK inh 1%, Shiga toxin inh -8, Cycloheximide cs 5, RE007 growth inh -4%, LmPK inh 0% and FBPA Giardia inh inconclusive.
`Cc1cc2nc3ccc(=[N+](C)C)cc-3sc2cc1N` gave Tb PYK inh inconclusive, Shiga toxin inh 48*, Cycloheximide cs 36*, RE007 growth inh inconclusive, LmPK inh 14µM* and FBPA Giardia inh inconclusive.
`CN(C)CCNc1cnn(-c2ccccc2)c(=O)c1Cl` gave Tb PYK inh 6%, Shiga toxin inh 55, Cycloheximide cs 17*, RE007 growth inh -8%, LmPK inh 6% and FBPA Giardia inh 6%.
`CCOc1ccc2cc(C#N)c(SCC(=O)N3CCOCC3)nc2c1` gave Tb PYK inh -1%, Shiga toxin inh 101*, Cycloheximide cs 30*, RE007 growth inh -14%, LmPK inh 2% and FBPA Giardia inh -3%.
`O=C(/C(=C(\[O-])c1ccccc1)[n+]1ccc2ccccc2c1)c1ccc([N+](=O)[O-])cc1` gave Tb PYK inh 1%, Shiga toxin inh 9, Cycloheximide cs 10, RE007 growth inh -7%, LmPK inh 3% and FBPA Giardia inh -2%.
For OC[C@@H]1CN(Cc2ccc(F)cc2)C[C@H](n2cnc3c(N4CCCC4)ncnc32)O1 the results were Tb PYK inh -3% and RE007 growth inh 0%.
Screening O=C(Nc1cnccn1)Nc1cccc(Cl)c1Cl returned Tb PYK inh 1%, Shiga toxin inh 16, Cycloheximide cs 26*, RE007 growth inh 2%, LmPK inh 1% and FBPA Giardia inh 16%.
`O=C1/C(=C/c2cccs2)COc2ccccc21` gave Tb PYK inh -28%, Shiga toxin inh 93*, Cycloheximide cs 34*, RE007 growth inh inconclusive, LmPK inh 14µM* and FBPA Giardia inh 8%.
`COc1cccc(OCc2cc(C(=O)N3CCCC3c3ccccn3)no2)c1` (configuration not stated) gave Tb PYK inh 8%, Shiga toxin inh 62*, Cycloheximide cs 70*, RE007 growth inh -1% and LmPK inh -7%.
`O=C1c2ccccc2C(=O)N1CCOc1cccc(Br)c1` gave Tb PYK inh -8%, Shiga toxin inh 52*, Cycloheximide cs 28*, RE007 growth inh 3% and LmPK inh -4%.
`O=C(Cc1ccccc1)Nc1sc2c(c1C(=O)Nc1ccc(Cl)cc1)CCOC2` gave Shiga toxin inh 10 and Cycloheximide cs 3.
For Cc1cc(-n2c(C)cc(C(=O)CN3C(=O)NC4(CCCCC4)C3=O)c2C)no1 the results were Tb PYK inh 9%, Shiga toxin inh 11, Cycloheximide cs 9.7*, RE007 growth inh 14%, LmPK inh 6% and FBPA Giardia inh -2%.
COc1cccc(-c2cnc(C(O)c3ccc(Cl)c(F)c3)[nH]2)c1 (configuration not stated) was read as Tb PYK inh -4% and RE007 growth inh -12%.
Screening COc1ccc(C(=O)Oc2ccc(C(c3c(C)[nH][nH]c3=O)c3c(C)[nH][nH]c3=O)cc2)cc1 returned Tb PYK inh 2%.
CCOc1ccc2nc(NC(=S)NCc3ccccc3)sc2c1 was read as Tb PYK inh -20%, Shiga toxin inh 0, Cycloheximide cs 10, RE007 growth inh -14%, LmPK inh 6% and FBPA Giardia inh 5%.
Screening Cc1csc(NC(=O)c2cncc(Br)c2)n1 returned Tb PYK inh 4%, Shiga toxin inh 57, Cycloheximide cs 53*, RE007 growth inh -16%, LmPK inh -7% and FBPA Giardia inh -9%.
`O=C(Nc1nccs1)c1cccnc1` gave Tb PYK inh -4%, Shiga toxin inh -11, Cycloheximide cs 2, RE007 growth inh -8%, LmPK inh -1% and FBPA Giardia inh -5%.
`Cc1cc(C(=O)CSc2cccc[n+]2[O-])c(C)n1-c1ccc(Br)cc1` gave Shiga toxin inh 91*, Cycloheximide cs 35*, LmPK inh 7% and FBPA Giardia inh -4%.
O=C(Nc1cccc(S(=O)(=O)NCc2ccco2)c1)c1cc(-c2ccc(F)cc2)nc2ccccc12 was read as Tb PYK inh 8%, Shiga toxin inh 70*, Cycloheximide cs 39*, RE007 growth inh 0%, LmPK inh -3% and FBPA Giardia inh -14%.
